Results: PubChem BioAssay

assay: binders of probe aFGF10 on microarray, primary screen, stem cell growth factor project, biochemical, small-molecule microarray, fluorescence 635/667 (AID 1071); details: higher = more signal;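 note: score merges 667 nm spot intensity and signal to noise from triplicate slides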

SMILES	composite z-score
COCC(=C=CC[C@H](O)c1ccccc1OCCO)C[C@H](O)c1cc(Cl)cc(Cl)c1O	0.999
C=CCC(OC(C)=O)[C@@H]1[C@@H](N(Cc2ccc(-c3ccccc3)cc2)C(=O)Cc2ccc(F)cc2)c2cc(OCCCO)ccc2N1C(=O)c1ccc(-c2ccccc2)cc1 (stereo partly drawn)	-0.0694
COCCOC(=O)N1C(=O)[C@@]2(c3cc(C#CC4=CCCCC4)ccc31)[C@H](c1ccc(O)cc1)N1[C@H](c3ccccc3)[C@H](c3ccccc3)OC(=O)[C@H]1[C@@H]2C(N)=O	0.54
O=C1O[C@H](c2ccccc2)[C@H](c2ccccc2)N2[C@H]1[C@@H](C(=O)O)[C@]1(C(=O)Nc3ccc(C#CCCO)cc31)[C@H]2c1ccc(O)cc1	-0.0925
O=C(NCc1ccccc1)[C@@]1(Cc2ccccc2)N=C(c2ccc(OCCCO)cc2)O[C@H]1c1ccccc1	0.177
CCOC(=O)C[C@H]1[C@H](OC(=O)c2cc3ccccc3oc2=O)[C@@H](NC(=O)Cc2ccc(OC)cc2)c2cc(OCCCO)ccc2N1C(=O)c1ccccc1	0.379
COc1ccc([Si](C)(C)[C@H]2[C@H](CCO)O[C@@]3(C(=O)N(C)c4c(Br)cc(C)cc43)[C@@H]2C)cc1	0.243
CN(C)C(=O)[C@@]1(Cc2ccccc2)N=C(c2ccc(OCCCO)cc2)O[C@H]1c1ccccc1N=[N+]=[N-]	0.64
CC(=O)NCCCC[C@@H]1NC(=O)[C@@H]2C[C@H](C(=O)NCCCCCCNC(=O)CS)[C@H](c3cccc(OCCO)c3)N2C1=O	0.283
CN(C)CCCNC(=O)[C@@]1(C)c2ccccc2C(=O)N(Cc2cc(F)cc(C(F)(F)F)c2)[C@H]1c1ccc(CO)cc1	-0.681
O=C1C[C@]2(c3ccc([N+](=O)[O-])cc3)C(=O)N(CCN3CCOCC3)c3cc(CO)ccc3[C@H]2N1C1CCCCC1	-0.212
COC(=O)C=C(CC(O)c1cccc(Cl)c1)OC (stereo not drawn)	0.0631
COc1ccc(CCN2C(=O)[C@@]3(c4ccc([N+](=O)[O-])cc4)CC(=O)N(C4CCCCC4)[C@@H]3c3ccc(CO)cc32)cc1	-0.0632
O=C1C2C=CC(C(O)C(c3ccccc3)c3ccccc3)N(n3cnnc3)C2C(=O)N1Cc1ccccc1 (stereo not drawn)	0.784
O=C1c2ccccc2[C@@]2(Cc3ccccc3N(CCN3CCOCC3)C2=O)[C@H](c2ccc(CO)cc2)N1Cc1ccccc1	-0.318
CC(C)(C)OC(=O)CC[C@]1(C(=O)NCC(O)CO)COC(c2ccc(OCCCO)cc2)=N1 (stereo partly drawn)	-0.0211
CN1C(=O)[C@]2(Cc3ccccc3)N=C(c3ccc(OCCCO)cc3)O[C@@H]2c2ccccc21	0.802
O=C1OCCC/C=C\[C@H]2OC34C=CCN(Cn5nnc6ccccc65)C(=O)[C@H]3N(CCO)C(=O)[C@@H]4C12 (stereo partly drawn)	0.0278
CC(C)C(=C=CC[C@@H](O)c1ccccc1OCCO)CCO	0.269
N#Cc1ccc(NN2C(C(O)c3c(F)cccc3Cl)C=CC3C(=O)N(c4ccccc4)C(=O)C32)cc1 (stereo not drawn)	0.63
COC(=O)[C@@]1(Cc2ccccc2)[C@H]2c3cc(C(=O)N4CCCC4)n(Cc4cccc5ccccc45)c3C[C@H]2CN1C(=O)c1ccccc1	0.913
COCC(=C=CC[C@@H](O)c1ccccc1OCCO)C[C@@H](O)c1cc(Cl)cc(Cl)c1O	1.14
C=CCOC(=O)[C@@H]1[C@H]2C(=O)O[C@H](c3ccccc3)[C@H](c3ccccc3)N2[C@H](c2ccc(OCCOC(=O)[C@@H]3C[C@@H]4C(=O)N[C@@H](Cc5ccccc5)C(=O)N4[C@@H]3c3ccc(O)cc3)cc2)[C@@]12C(=O)Nc1ccc(I)cc12	0.302
C[C@@H]1ON(c2cccc(C(=O)OC(C)(C)C)c2)[C@H](c2ccc(Br)cc2)[C@H]1C(=O)N1C(=O)OC[C@H]1Cc1ccccc1	0.511
O=C1OCCC=C[C@H]2OC34C=CCN(CCN5CCOCC5)C(=O)[C@H]3N(CCCCCCO)C(=O)[C@@H]4C12 (stereo partly drawn)	0.0933
C=CC[C@@]1(C(N)=O)N=C(c2ccc(OCCCO)cc2)O[C@@H]1c1ccccc1CN=[N+]=[N-]	0.291
C=CCOC(=O)[C@H]1[C@@H]2C(=O)O[C@@H](c3ccccc3)[C@@H](c3ccccc3)N2[C@@H](c2ccc(OCCOC(=O)[C@H]3C[C@H]4C(=O)N[C@@H](CC(C)C)C(=O)N4[C@H]3c3ccc(O)cc3)cc2)[C@]12C(=O)Nc1ccc(I)cc12	0.69
CCCCN1CC=CC23O[C@@H]4/C=C\CCC(C)OC(=O)C4[C@H]2C(=O)N(CCCCCO)[C@@H]3C1=O (stereo partly drawn)	-1.16
